Data on twelve molecules can be found in PubChem BioAssay (NCI).

This is part of a sample that, as a whole, favours compounds with a hit. Of some 83,000 tested, about 20% had one in any assay.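 Negative percent growth values reflect cell death: -40 means 40% of the cells present at the start died, and -100 means all died.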 Unmarked numbers belong to inactive results. Calls of active or inactive are those of the source. Rule for the calls: active = growth percent below 10; inactive = the rest.

The test relates to UACC-257 melanoma. As to the kind of experiment: NCI-60 one-dose screen, 48 h (100 = growth as untreated, 0 = no growth, -100 = all killed). The note with it: 10 µM unless noted.
`C=C(C)[C@@H]1CC[C@]2(C(=O)OC)CC[C@]3(C)[C@H](CC[C@@H]4[C@@]5(C)C/C(=C/c6cccc(I)c6)C(=O)C(C)(C)[C@@H]5CC[C@]43C)[C@@H]12`: the growth is 107%.

For `N#Cc1c(-c2ccc(Cl)cc2)nc(NN=Cc2ccco2)nc1N1CCOCC1`, the growth was 87.9%.

On to `C=CC(=O)Nc1cccc(Nc2nc(SC)nc(-c3cccc([N+](=O)[O-])c3)c2C#N)c1`, for which the growth was 49%.

Consider `COc1ccc(/C=C/C(=O)c2ccc(O)c(CN3CCN(c4cc5c(cc4F)c(=O)c(C(=O)O)cn5C4CC4)CC3)c2)cc1`, for which the growth is 42%.

On to `COc1cc2nc(N3CCCC3)nc(Nc3ccccc3)c2cc1OC`, for which the growth is -84.2% (active).

For the molecule `COc1cccc(-c2nc3sccn3c2-c2ccnc(NCCNS(=O)(=O)c3ccccc3)c2)c1`, the growth is 42.5%.

Take `COc1cc(/C=C/C(=O)c2c(C)oc3nc[nH]c(=O)c23)cc(OC)c1OC`: the growth was 73%.

Turning to `C=C(C)[C@@H]1CC[C@]2(C(=O)OC)CC[C@]3(C)[C@H](CC[C@@H]4[C@@]5(C)C/C(=C/c6ccc(OC)cc6)C(=O)C(C)(C)[C@@H]5CC[C@]43C)[C@@H]12`, the growth was 104%.

On to `O=S(=O)(Nc1ccc(I)cc1F)c1ccc(-c2cnc(C3CC3)o2)cc1`, for which the growth is 63.1%.

As for `COc1cc2nc(N3CCCC3)nc(NCCc3ccccc3)c2cc1OC`, the growth is 115%.

Turning to `COc1ccc(Nc2nc(SC)nc(-c3cccc([N+](=O)[O-])c3)c2C#N)cc1`, the growth was 89.5%.

With `COc1cc(CNc2oc(-c3ccccc3)c(-c3ccccc3)c2C#N)cc(CN2CCN(C)CC2)c1O`, the growth is -4.26% (active).
